Assay results: PubChem BioAssay AID540317 (National Center for Advancing Translational Sciences (NCATS), 2011)
Screen size: about 390,000 compounds; about 2,200 (0.56%) were called active. Inconclusive results (about 3%) are left out. Calls come from the whole dose curve; as a rule, active = well fitted inhibition curve with a large enough effect; inconclusive = small, poorly fitted or top-dose-only effect; inactive = no such curve, though single readings can be large or run the other way. The list comes from a sample in which actives are over-represented; it also holds similar structures and randomly drawn compounds. Entries that show only a call come without a potency.

biological target: Chromobox protein homolog 1 (Homo sapiens) (UniProt P83916); test: HTS for Inhibitors of HP1-beta Chromodomain Interactions with Methylated Histone Tails; settings: AlphaScreen HP1-beta / biotin-H3K9me3 peptide binding; series mostly up to 114 µM; note: nearly all actives have a fitted effect of over 70% in size
Sequence (P83916 whole entry, looked up): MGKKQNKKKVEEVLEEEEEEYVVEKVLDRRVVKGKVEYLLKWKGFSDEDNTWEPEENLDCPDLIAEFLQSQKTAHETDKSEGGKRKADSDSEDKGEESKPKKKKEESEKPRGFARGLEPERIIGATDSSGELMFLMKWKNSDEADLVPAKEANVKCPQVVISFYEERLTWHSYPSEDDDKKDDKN
Summary of the method: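 Compound inhibition of the preformed complex between 50 nM HP1-beta and 50 nM biotinylated H3K9me3 peptide was read by AlphaScreen. Buffer was PBS pH 7.4 with 0.01% Tween-20. Incubations ran 30 min at room temperature, with 10 ug/mL donor/acceptor beads.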
Potency is the fitted concentration of half-maximal effect.

| Structure (SMILES) | Potency |
| --- | --- |
| CCN(C(=O)CSc1nnc(C)n2c1cc1occc12)c1ccccc1 | inactive |
| COc1ccc(N2CCN(C(=O)c3cccs3)CC2)cc1 | inactive |
| Cc1ccc(NC(=O)c2ccc3[nH]c(C)cc(=O)c3c2)c(C)c1 | inactive |
| Cc1csc2nc(COC(=O)c3ccccc3NC(=O)c3ccccc3Cl)cc(=O)n12 | inactive |
| COc1ccc(-c2nc3scc(CCNS(=O)(=O)c4cc(F)ccc4OC)n3n2)cc1OC | inactive |
| Cc1cccc(Nc2cc(C)nc(-n3nc(C)cc3C)n2)c1 | inactive |
| CC(C)Cn1c(=O)c2ccccc2n2c(-c3cccc(Cl)c3)nnc12 | inactive |
| C=C1CCN(Cc2ccc(OC)cc2)S(=O)(=O)c2ccccc21 | inactive |
| O=C1/C(=C/c2ccc3c(c2)OCO3)CCC/C1=C\c1ccc2c(c1)OCO2 | 28.2 µM (active) |
| CC1(C)CCc2cc(S(=O)(=O)N3CCN(c4nc(-c5cccs5)nc5ccccc45)CC3)ccc2O1 | inactive |
| C=CCCN(C(Cc1ccccc1)C(=O)OC)S(=O)(=O)c1cc(Br)ccc1Br (stereo not drawn) | inactive |
| CCOC(=O)c1ccccc1NC(=O)c1sc2nc(-c3ccc(F)cc3)cn2c1C | inactive |
| CCN1/C(=C/C(=S)Nc2ccccc2)Sc2ccccc21 | 50.1 µM (active) |
| COc1ccc(CNC(=O)c2ccc3c(O)c(S(=O)(=O)c4ccccc4)c(=O)[nH]c3c2)cc1 | inactive |
| CCOc1ccc(-n2c(N)c(C(=O)NCC3CCCO3)sc2=S)cc1 (stereo not drawn) | 17.8 µM (active) |
| CCOc1ccc(S(=O)(=O)NCCC(=O)NCC2CCCO2)cc1 (stereo not drawn) | inactive |
| Cc1cc(C)cc(C(=O)N2CCN=C2SCc2ccc([N+](=O)[O-])cc2)c1 | inactive |
| COc1cccc(NCCC(=O)c2cccc([N+](=O)[O-])c2)c1 | 79.4 µM (active) |
| CCC(=O)N1CCc2cc(S(=O)(=O)NC(CC(C)C)C(=O)NCCc3cccc(C)c3)ccc21 (stereo not drawn) | inactive |
| COc1ccc2c(c1)CCc1c(C(=O)Nc3cc(C)ccc3O)noc1-2 | inactive |
| Cc1ccc(CNC(=O)C2(C(F)(F)F)C/C(=C\CCO)CCCO2)o1 (stereo not drawn) | inactive |
| COCCNC(=O)Nc1ccc2nc(-c3ccco3)c(-c3ccco3)nc2c1 | 8.91 µM (active) |
| O=C(CN1CCN(c2ccc(O)cc2)CC1)Nc1cc(S(=O)(=O)N2CCOCC2)ccc1Cl | 79.4 µM (active) |
| O=C(CN1CCN(c2cccc(Cl)c2)CC1)Nc1ccc(S(=O)(=O)N2CCOCC2)cc1 | inactive |
| COc1ccc(Cn2c(=O)sc3ccccc32)cc1OC | inactive |

| Structure (SMILES) | Potency |
| --- | --- |
| COc1ccc(CNC(=O)CSCc2nc(-c3ccccc3F)oc2C)cc1 | inactive |
| CCOC(=O)C1Nc2ccc(C(F)(F)F)cc2C2C=CCC12 (stereo not drawn) | inactive |
| O=C(O)C(c1ccccc1)N1C(=O)/C(=C\c2ccc(-c3cccc(Cl)c3)o2)SC1=S (stereo not drawn) | 39.8 µM (active) |
| O=C1CN(Cc2ccccc2)S(=O)(=O)c2ccccc21 | inactive |
| COC(=O)c1cc(NC(=O)c2cnc(SC)nc2-c2ccccc2)cc(C(=O)OC)c1 | inactive |
| COc1ccc(CNC(=O)C2CCC(CNc3c(N4CCOCC4)c(=O)c3=O)CC2)cc1 (stereo not drawn) | inactive |
| COc1ccc(S(=O)(=O)NCC(c2ccc(N(C)C)cc2)N2CCCC2)cc1 (stereo not drawn) | inactive |
| Cc1oc2ccc(O)c(CN3CCCCC3)c2c1C(=O)Nc1cccc(C(F)(F)F)c1 | inactive |
| CCOc1ccc(CNC(=O)Cn2cc3c(n2)-c2c(oc(C(=O)N4CCCC4)c2C)CC3)cc1 | inactive |
| Cc1ccc(-c2nc(S(=O)(=O)c3ccc(C)cc3)c(N3CCCCCC3)o2)cc1 | inactive |
| O=[N+]([O-])c1ccc(N/N=C2/CCCCC2c2ccccn2)c([N+](=O)[O-])c1 (stereo not drawn) | 35.5 µM (active) |
| COc1ccc(CN(Cc2ccccc2)C(=O)c2ccc(O)cc2)cc1COc1ccc(NC(C)=O)cc1 | inactive |
| COc1ccccc1CNC(=O)C(=O)NCC(c1ccco1)S(=O)(=O)c1ccc(F)cc1 (stereo not drawn) | inactive |
| Cc1cc(F)ccc1NC(=S)NCCc1ccccc1 | inactive |
| C=C1CCN(C(CC(C)C)C(=O)NCc2cc(OC)c(OC)c(OC)c2)S(=O)(=O)c2ccccc21 (stereo not drawn) | inactive |
| Cc1ccc(NN=Nc2nc3c([nH]2)c(=O)n(C)c(=O)n3C)cc1 | 35.5 µM (active) |
| COc1ccc(OCCCn2c(C3CC(=O)N(c4ccc(F)cc4)C3)nc3ccccc32)cc1 (stereo not drawn) | inactive |
| Cc1cccc(-n2ncc(C(=O)N3CCc4ccccc4C3)c2C2CCN(C(=O)OC(C)(C)C)CC2)c1 | inactive |
| Cc1sc(NC(=O)C2C3CCC(O3)C2C(=O)O)c(C(=O)OC(C)C)c1-c1ccc(Cl)cc1 (stereo not drawn) | 4.47 µM (active) |
| CCn1c(SCC(=O)NC2CC2)nnc1-c1ccncc1 | inactive |
| Cc1cc(C)cc(NC(=O)CSc2nc3nccnc3c(=O)n2CCc2c[nH]c3ccccc23)c1 | inactive |
| O=C1C=CC(=O)N1c1ccc(N2CCCCC2)cc1 | 15.8 µM (active) |
| COc1ccc(CNC(=O)CCc2c(C)nn(-c3ccc(N4CCCC4)nn3)c2C)cc1 | inactive |
| COc1cccc(CNC(=O)c2ccc3c(c2)sc2nc(-c4cccc(OC)c4)cn23)c1 | inactive |
| CCOc1ccc(NC(=O)c2cc(S(=O)(=O)N3CCCC3)c[nH]2)cc1 | inactive |

| Structure (SMILES) | Potency |
| --- | --- |
| CCOc1ccc(S(=O)(=O)N2CCN(C(=S)NCC3CCCO3)CC2)cc1 (stereo not drawn) | inactive |
| Oc1c(CN2CCOCC2)ccc(CN2CCOCC2)c1O | 15.8 µM (active) |
| COc1ccc(CCNC(=O)c2ccc(CSCc3ccc(C)cc3)o2)cc1OC | inactive |
| O=S(=O)(Nc1ccc2nc(-c3cccc(Cl)c3)oc2c1)c1ccccc1 | inactive |
| COc1ccccc1N1CCN(C(CNC(=O)C(=O)NCc2ccc(C)cc2)c2cccnc2)CC1 (stereo not drawn) | inactive |
| COC(=O)c1ccc(OC)c(Cn2c(=O)n(Cc3ccccc3)c(=O)c3c2c2cc(OC)ccc2n3C)c1 | inactive |
| CN(C)c1ccc(Nc2c3c4c(cccc4n(C)c2=O)C(=O)c2ccccc2-3)cc1 | 4.47 µM (active) |
| COc1ccc(-c2nc(=N)sn2-c2ccccc2)cc1 | 14.1 µM (active) |
| O=[N+]([O-])c1ccc(N2CCN(c3ccc(O)cc3)CC2)c(Cl)c1 | 50.1 µM (active) |
| Cc1ccc(Cl)cc1NC(=O)CCS(=O)(=O)c1ccc(Br)s1 | inactive |
| Cc1cccc(N2CCN(C(=O)Cn3ncc4c5ccccc5n(C)c4c3=O)CC2C)c1 (stereo not drawn) | inactive |
| CC(Sc1oc(-c2ccco2)nc1S(=O)(=O)c1ccc(Br)cc1)c1ccccc1 (stereo not drawn) | inactive |
| CCC(C)N1C(=O)S/C(=C/c2ccc(Sc3nc4ccccc4[nH]3)o2)C1=O (stereo not drawn) | inactive |
| O=C(Nc1cccc2cccnc12)c1cccc2c(Br)cccc12 | inactive |
| COc1ccc(Cl)cc1NC(=O)CN(C)CC(=O)Nc1ccc2c(c1)OCO2 | inactive |
| COc1ccccc1-c1nnc(C2CCN(C(=O)c3ccc(Cl)cc3)CC2)o1 | inactive |
| COC(=O)c1ccccc1NS(=O)(=O)c1ccc2c(c1)CCCN2C(C)=O | inactive |
| Cc1ccc(Cc2nc3ccccc3nc2SCC(=O)Nc2cccc(C(F)(F)F)c2)cc1 | inactive |
| CCN1/C(=C\c2ccc3ccccc3[n+]2CC)Sc2cc(C)ccc21 | inactive |
| CC(C)(C)C(=O)OCc1nc(-c2ccc(O)c(O)c2)cs1 | 70.8 µM (active) |
| Cc1ccccc1Nc1c([N+](=O)[O-])ccc2nonc12 | inactive |
| COc1cccc(-c2nc(CS(=O)(=O)CC(=O)N3CCN(c4cc(C)ccc4C)CC3)c(C)o2)c1 | inactive |
| CC(=O)N1CCCc2cc(S(=O)(=O)N3CCC(C(=O)NC4CCCCC4)CC3)ccc21 | inactive |
| COc1ccc(/C=N/n2c(C)cc(C)cc2=O)cc1 | inactive |
| COc1cccc(CNC(=O)Cn2c(=O)c3cccn3c3ccc(F)cc32)c1OC | inactive |

| Structure (SMILES) | Potency |
| --- | --- |
| COc1cc(/C=N/Nc2ccc(C)cc2)cc(Br)c1O | 79.4 µM (active) |
| CCCN1CCN(CCCNC(=O)Cn2nc(CC)n3c(cc4occc43)c2=O)CC1 | inactive |
| CCOC(=O)C1=C(CC)Nc2ccccc2N=C1N | inactive |
| COc1ccc(C2CC(O)(c3ccccc3)Oc3cc(C)cc(C)c32)cc1 (stereo not drawn) | inactive |
| COc1cc(/C=C/C(=O)O)cc(S(=O)(=O)Nc2ccccc2C(=O)NCCc2ccccc2)c1OC | inactive |
| O=C(CC1C(=O)N(c2ccccc2)C(=O)N1CCc1cccs1)Nc1ccc(F)cc1 (stereo not drawn) | inactive |
| O=C(CNS(=O)(=O)c1cccs1)N1CCN(c2ccccc2Cl)CC1 | inactive |
| O=C(NCc1ccc2c(c1)CCN2C(=O)c1ccccc1)Nc1cc(F)ccc1F | inactive |
| COc1cc(Cl)cc(C2NC(=O)NC(C)=C2C(=O)NCc2ccccc2)c1O (stereo not drawn) | inactive |
| Nc1ccc2[nH]c(=S)sc2c1 | 28.2 µM (active) |
| Cc1ccc(CNC(=O)CSc2c(C)cnc3c2c(=O)n(C)c(=O)n3C)cc1 | inactive |
| COc1ccc(Cl)cc1NC(=O)CCS(=O)(=O)c1ccc(Br)cc1 | 12.6 µM (active) |
| CN(Cc1ccccc1)C(=O)c1cn(C)c2ccc(S(=O)(=O)N(C)C3CCCCC3)cc2c1=O | inactive |
| COc1ccc(Cl)cc1NC(=O)CN(C)C(=O)CNC(=O)C12CC3CC(CC(C3)C1)C2 | inactive |
| CN(C)c1ccc(/C=C/C(=O)c2ccc(C(C)(C)C)cc2)cc1[N+](=O)[O-] | 31.6 µM (active) |
| CCN1CCN(c2cc(C)c3cc(NC(=O)c4cc(Cl)ccc4OC)ccc3n2)CC1 | inactive |
| Clc1ccccc1CSc1nnc(-c2ccco2)c(-c2ccco2)n1 | 20 µM (active) |
| CC1CCc2noc(NC(=O)c3ccc([N+](=O)[O-])cc3)c2C1 (stereo not drawn) | inactive |
| CCN(CC)c1ccc(NC(=O)CN2CCN(c3ccccn3)CC2)cc1 | inactive |
| OCCN1CCOCCOCCN(CCO)CCN(CCO)CC1 | inactive |
| CC(=O)c1ccc(N2CCN(CC(=O)Nc3ccccc3N3CCOCC3)CC2)cc1 | inactive |
| COc1ccc(Cl)cc1NC(=O)CCC(=O)c1ccc(C)cc1 | inactive |
| Cc1nnc(N2CCCC(C(=O)NCCN(C)C)C2)c2nn(-c3ccccc3)c(C)c12 (stereo not drawn) | inactive |
